# Measured values as given in the supplement of paper PMC10369915.
# Target: SHP2 N-SH2 domain T42A
# Test: log2 enrichment relative to wild-type ITIM peptide; higher = stronger binding
row,Binder,log2 enrichment
1,VFSVDYGMLDF [PD-1 ITIM pTyr223 peptide variant E225M],-0.596
2,VFSVDYGELMF [PD-1 ITIM pTyr223 peptide variant D227M],-0.781
3,PFSVDYGELDF [PD-1 ITIM pTyr223 peptide variant V218P],0.0339
4,VPSVDYGELDF [PD-1 ITIM pTyr223 peptide variant F219P],0.209
5,VFSPDYGELDF [PD-1 ITIM pTyr223 peptide variant V221P],-1.23
6,VFSVPYGELDF [PD-1 ITIM pTyr223 peptide variant D222P],1.61
7,VFSVDYPELDF [PD-1 ITIM pTyr223 peptide variant G224P],1.75
8,VFSVDYGEPDF [PD-1 ITIM pTyr223 peptide variant L226P],-0.564
9,VFSVDYGELPF [PD-1 ITIM pTyr223 peptide variant D227P],-1.19
10,VFSVDYGELDP [PD-1 ITIM pTyr223 peptide variant F228P],-1.6
